Reference: the OligoGym collection

What follows are sequences tested against DCX (assay: pooled miR-30 sensor sort-seq; sequence = guide strand). Conditions: shRNA.

Row | Sequence | sensor-assay potency score (higher = more potent)
1 | TACAAGGTGACTTCTGTTGTGC | 0.124
2 | TCAATTATTAGTATTTAGCTGA | 0.00518
3 | TTGGGATTGACATTCTTGGTGT | 0.0923
4 | TTACTTGTGACTGTGGAGGAGA | -0.0876
5 | TTCATTTAAATCAACTCCGATT | -0.375
6 | TTGTATACAAGTCATAAGGGAT | -0.914
7 | TTAACACCTACAATCTGGCTTC | 0.157
8 | ATTCTTGGTGTACTCCACCTTT | -0.629
9 | TTTCTGGCTATAACTATTCTAA | -0.801
10 | TTCTCTTATATGGACTGTCTAT | -0.935
11 | TCTAGTAGTACATATACCGCAA | 0.223
12 | TCTATCTTAAAACAGCTGCAGG | -0.806
13 | TTGAATGCTGCGAATCTTCAGC | -0.1
14 | TTAAAGAACTTACCACACGTGG | -0.728
15 | TAGAGTTTTTTGACAACCCCGG | -0.351
16 | TACAACTGTAAGACAACTGGGA | 0.406
17 | AATGACATTACACACATCTTGC | -0.654
18 | TAACATAGAATATAAACTGAGA | -0.639

The sequences below were run against DDAH1 in the same assay as above. Conditions: shRNA.

Row | Sequence | sensor-assay potency score (higher = more potent)
19 | TAAACCTTTGCACTTTCTGGAT | -0.647
20 | TACTATATTGAGCTGAAGTTTT | -1.16
21 | TTAATTAAAACTGAGCAGCAGG | -0.0699
22 | TAAAGTTGCATTTTCATCTTTC | 0.237
23 | TTTCTGGATACTCTTCCGGGGT | -1.06
24 | TTTCATCTCTACTATATTGAGC | -0.645
25 | TACAGTTTGCTGCTATGTCATC | -1.54
26 | TTCATCTTTCATCTCTACTATA | -1.1
27 | TAAAACATCTCCGCCATCTAAA | -0.943
28 | TTAGATATATACAGTTTGCTGC | -0.536
29 | TTGCATGATCTTAAGGGCCTTC | -0.108
30 | ATCTCTACTATATTGAGCTGAA | -0.824

The sequences below were run against DDB2 in the same assay as above. Conditions: shRNA.

Row | Sequence | sensor-assay potency score (higher = more potent)
31 | TGAGTTTCCATCGAACACGTCG | 0.1
32 | TTGATGGTGTCTGAGCTGGCAA | -1.17
33 | TTTGCCGTCCATGTTCAGCAGG | -0.642
34 | TCAAATAACTGCTTGATCCCTC | 0.323
35 | TAATATCCGGTAAGAATCCAGA | -0.584
36 | TCGAACACGTCGATCGTCCTCA | -0.285
37 | AACTCGGATCTCGCTCTTCTGG | -1.5
38 | TAGAGCTGACACATCATCTTCC | 0.382
39 | TGACACATCATCTTCCCTGAGT | 0.0365
40 | TTTGAAATTAGGATCTGGGTAT | -0.00871
